From PubChem
Rows were chosen to be rich in hits. Some 5.4% of all compounds tested hit in one or more screens of this group.
ALR inh – inhibitors of human ALR sulfhydryl oxidase, primary screen, biochemical, H2O2 detection, HRP-luminol luminescence, single point | FAD-linked sulfhydryl oxidase ALR (Homo sapiens), P55789 | purified ALR, DTT oxidation | inhibition, % (no concentration beside the values) | hit rate 3.8% among 290,000 | AID 485317, 2010;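 active means mean replicate inhibition above about 79%, with every replicate also reaching it, limit read from the data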
PHOSPHO1 inh – PubChem AID 1565 | hit rate 1.1% among 290,000 | inhibition, % at 13.3 µM | recombinant PHOSPHO1, absorbance phosphatase assay; in the data active means inhibition above about 60%
Target sequence (Q8TCT1 whole entry, looked up): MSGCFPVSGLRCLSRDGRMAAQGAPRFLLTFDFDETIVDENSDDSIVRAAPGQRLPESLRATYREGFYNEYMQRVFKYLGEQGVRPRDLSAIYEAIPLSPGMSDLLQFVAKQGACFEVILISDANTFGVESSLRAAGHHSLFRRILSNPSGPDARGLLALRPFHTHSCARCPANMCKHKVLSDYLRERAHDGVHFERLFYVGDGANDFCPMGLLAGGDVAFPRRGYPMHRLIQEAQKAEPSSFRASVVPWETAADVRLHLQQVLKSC
APOBEC3A inh – APOBEC3A ssDNA deaminase inhibitors, primary screen, selectivity assay for APOBEC3G inhibitor project, biochemical, FAM/TAMRA oligo cleavage fluorescence | recombinant A3A, FAM/TAMRA ssDNA deamination fluorescence | AID 493011, 2011 | inhibition, % at 20 µM | hit rate 0.41% among 330,000;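 active means at least 40% inhibition at 20 µM here, with at most 30% in a related deaminase screen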;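 further: plate controls were A3A with DMSO for no effect and wells lacking A3A enzyme for full effect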
rCAG RNA binder – binders of r(CAG) RNA repeats, primary screen, biochemical, fluorescence; r(CAG) RNA repeat, TO-PRO-1 dye displacement fluorescence; inhibition, % at 3 µM; hit rate 1.3% among 370,000; AID 651821, 2012;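 active means inhibition above the plate cutoff, the mean of all test compounds on that plate plus 3 SD, cut at about 35% in these data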;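 further: 0% = DMSO alone and 100% = 100 µM mitoxantrone as full dye displacement; higher means more dye released from RNA so lower well fluorescence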
aDG glyco up – activators of alpha-DG glycosylation, primary screen, uHTS, Pro5-aDG cells, AlphaScreen. alpha-DG glycosylation AlphaScreen (IIH6); 0% Pro5, 100% B10-LARGE cell signal. hit rate 0.22% among 360,000. activation, % at 10 µM;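 active means activation of at least 8% versus controls, or a plate z-score of at least 8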;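 further: Pro5 are CHO cells carrying HIG-tagged alpha-DG that lacks glycosylation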
APOBEC3G inh – APOBEC3G DNA deaminase inhibitors, primary screen, biochemical, fluorescence, single-stranded DNA substrate, uHTS | DNA dC->dU-editing enzyme APOBEC-3G (Homo sapiens), Q9HC16 | recombinant A3G, ssDNA deamination FAM/TAMRA fluorescence | inhibition, % at 20 µM | hit rate 0.28% among 330,000 | AID 493012, 2011;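 active means inhibition of at least 40% at 20 µM, with no more than 30% in the related APOBEC3A deaminase screen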;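 further: plate controls were DMSO wells with A3G for no effect and wells lacking A3G enzyme for full effect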
APOBEC3G confirm – APOBEC3G deaminase inhibitor retest, confirmation, biochemical, fluorescence, single-stranded DNA substrate, single concentration; hit rate 72% among 890; inhibition, % at 20 µM; recombinant A3G ssDNA deaminase, UDG/FAM-TAMRA fluorescence; AID 493152, 2011; shares compounds with APOBEC3G inh;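 active means inhibition reaching a set limit in any replicate at 20 µM, the limit being 80% of the first screen's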
* hit, by the source's call; . = no result shown.

SMILES	ALR inh	PHOSPHO1 inh	APOBEC3A inh	rCAG RNA binder	aDG glyco up	APOBEC3G inh	APOBEC3G confirm
COc1cccc(C(=O)NCC(=O)N/N=C/c2c(C)[nH]c3ccccc23)c1	3.1	-11.4	5.0	14.7	4.2	44.0*	0.1
c1cc(SSc2ccncc2)ccn1	-14.0	33.0	4.6	0.1	-0.1	65.3*	70.9*
COc1ccc(C2C(C(=O)Nc3ccc(Cl)c(Cl)c3)CCC(=O)N2c2ccc(OC)cc2)cc1 (configuration not stated)	.	.	.	6.8	.	.	.
C[C@H](O)[C@@H]1C(=O)N2CCc3c([nH]c4ccccc34)[C@@H]2C[C@@H]1N(C)C(=O)OCc1ccccc1	.	.	.	0.3	.	.	.
CCCCCCC(=O)NC1CCCCN(Cc2ccccc2C)C1=O (configuration not stated)	.	.	.	-1.6	.	.	.
